FMDV antiviral – antivirals against foot and mouth disease virus; AID 1159524; Potency, µM (highest dose often 57.9 µM), without a hit: top-dose activity change, negative = inhibition, usual class: inhibitors; 1.2% of 410,000 active; FMDV antiviral cell-based qHTS; calls by dose curve; tested in HEK293T cells; also: read-out not given here; potency is read from the fitted curve at half-maximal effect; nearly all actives have a fitted effect of over 45% in size
Vaccinia Venus – inhibitors of vaccinia virus (Venus reporter). Potency, µM (titrated, usually from 36.5 µM), for inactives: top-dose activity change, negative = inhibition, most hits filed as inhibitors. Vaccinia virus Venus reporter expression, fluorescence. 0.46% of 330,000 active. AID 720580; calls by dose curve; tested in A549 cells; also: potency is read from the fitted curve at half-maximal effect; nearly all actives have a fitted effect of over 30% in size
HCMV inh – inhibitors of human cytomegalovirus | HFF cells, HCMV-luciferase reporter, 72 h; hits give low values | activity change, negative = inhibition, % at 57.5 µM | 4.5% of 410,000 active | AID 1259415; in the data active = activity change below about -60%; inconclusive = no clear call, values can overlap the other calls; inactive = above about -39%
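Cell-based, HFFs, 1000 cells/well, 16 h 37C; cpds in DMSO + HCMV-luc, MOI 1 PFU/cell; 72 h 37C; OneGlo luminescence after 5 min RT; norm. to buffer vs Salinomycin 10uM.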
LASV entry inh – Lassa virus entry inhibition | Lassa virus pseudotype entry inhibition, cell reporter | Potency, µM (titrated, usually from 37.9 µM), for inactives: top-dose activity change, negative = inhibition, hits mostly inhibitors | AID 540256 | 1.2% of 300,000 active; calls by dose curve; tested in HEK293 cells; also: potency is read from the fitted curve at half-maximal effect; nearly all actives have a fitted effect of over 50% in size
VACV mCherry inh – vaccinia inhibition (mCherry reporter); Vaccinia virus mCherry reporter infection, fluorescence; Potency, µM (doses to about 36.5 µM), for the others: top-dose activity change, negative = inhibition, most hits filed as inhibitors; 0.63% of 310,000 active; AID 720579; calls by dose curve; tested in A549 cells; also: potency is read from the fitted curve at half-maximal effect; nearly all actives have a fitted effect of over 35% in size
Marburg entry inh – blocks Marburg virus binding to or entry into cells | Marburg virus pseudotyped entry inhibition, cell reporter | Potency, µM (series often up to 37.8 µM), for inactives: at the top dose activity change, negative = inhibition, hits mostly inhibitors | 1.8% of 300,000 active | AID 540276; calls by dose curve; tested in HEK293 cells; also: potency is read from the fitted curve at half-maximal effect
* hit, by the source's call; i = inactive; ? = inconclusive; · = not tested or not shown; [ ] = another dose, or the depositor's remark. Shown are actives, neighbours in structure and some others; about 6.5% of the full set was active somewhere. % is scaled to controls: 0 for no effect and ±100 for the full control effect.

SMILES | FMDV antiviral | Vaccinia Venus | HCMV inh | LASV entry inh | VACV mCherry inh | Marburg entry inh
CCc1cccc(C)c1NC(=O)c1cc(S(=O)(=O)N(Cc2ccc(C(=O)OC)cc2)Cc2ccc(OC)c(OC)c2)ccc1F | -16.3% | -4.8% | -27.5 | -12.4%[46.1 µM] | -17.8% | ·
Cc1cccc(N2CCN(c3ncnc4onc(-c5ccc(F)cc5)c34)CC2C)c1 (configuration not stated) | ? | 1.3% | -15.8 | -9.6%[46.1 µM] | -6.0% | ·
COCC(C)n1c(-c2ccc3c(c2)NC(=O)CO3)csc1=Nc1ccc(OC(F)F)cc1 (configuration not stated) | 20µM* | ? | -88.2* | ? | ? | ?
O=C(Nc1ccc(Cl)cc1Cl)[C@@H]1CC=C[C@@H]2CCN(Cc3ccccc3)C(=O)[C@@H]21 | · | -17.6% | · | · | -27.0% | ·
COc1cc2ccccc2cc1C(=O)N1CCN(c2nc3ccc(F)cc3s2)CC1 | ? | -23.6% | -64.4* | -4.9%[46.1 µM] | -18.4% | ·
COc1ccccc1CNc1ncnc2sc(C(=O)N3CCN(C)CC3)c(C)c12 | 2.6% | -5.4% | · | · | -7.2% | ·
N#CC(C#N)=C1NC2(CCCCC2)Cc2ccccc21 | -20.7% | · | -8.2 | · | · | ·
C[C@]12CC[C@H](O)C[C@@H]1CC[C@@H]1[C@@H]2CC[C@]2(C)C(=O)CC[C@@H]12 | -28.7% | -12.2% | 20.0 | · | i | ·
CCOC(=O)[C@@H]1CSc2[nH]c(=O)sc2[C@@H]1c1ccccc1 | · | · | · | · | · | -3.9%
CC12CCC(C/C1=N/OC(=O)c1cccc([N+](=O)[O-])c1)C2(C)C (configuration not stated) | -20.3% | · | -65.3* | · | · | ·
O=C(NCc1ccc2c(c1)OCO2)Nc1ccc([N+](=O)[O-])cc1 | 0.8% | -11.3% | -60.8* | -8.6%[46.1 µM] | -5.9% | 2.2%[46.1 µM]
COc1ccccc1CNC(=O)C1CCN(C2=NS(=O)(=O)C(c3ccc(C)c(C)c3)=C2C)CC1 | ? | -16.3% | -63.7* | -0.4%[46.1 µM] | -17.4% | ·
COc1ccc(CN2CCN(Cc3ccc(C)cc3)CC2)c(OC)c1 | -12.2% | 3.9% | -9.8 | 4.9% | -8.5% | 10µM*
COc1ccc2nc3sc(C(=O)N4CCN(c5ccc(F)cc5)CC4)cc3cc2c1 | -12.0% | -13.6% | -2.1 | 9.3%[46.1 µM] | -17.2% | 20.4%[46.1 µM]
Nc1ncnc(N)c1NC(=O)c1ccccc1 | · | · | -101.3* | · | · | ·
CC1(C)C[C@H](n2[nH]c(=O)c3c2NC(=O)CS[C@@H]3c2ccccc2)CCO1 | · | · | · | · | · | 13.9%
COc1ccc(NC(=O)Cc2ccc(Cl)cc2Cl)cn1 | -13.4% | -4.3% | -101.1* | -10.4%[46.1 µM] | i | 6.9%[46.1 µM]
Cc1ccc(Cn2ccc(NC(=O)c3cc(-c4ccc(Cl)c(Cl)c4)on3)n2)cc1 | -24.4% | -29.1% | 3.8 | -1.4%[46.1 µM] | -29.7% | 5.2%[46.1 µM]
CN=C1S/C(=C\c2ccc(N3CCCC3)c(F)c2)C(=O)N1C | 8.9% | -7.4% | 35.4 | 16.0%[46.1 µM] | ? | 4.5%[46.1 µM]
O=C1[C@@H]2CC=C(Cl)C[C@H]2C(=O)N1CNc1ccccn1 | · | · | · | · | · | 8.5%
COc1cccc(-c2ccc3c(N)c(C(=O)NCc4ccc(Cl)cc4)sc3n2)c1 | -4.0% | -23.1% | -23.6 | 7.94µM* | ? | -14.1%[46.1 µM]
Cc1ccc(C(=O)O/N=C(\N)c2ccccn2)cc1C | -97.9% | -6.0% | ? | ? | 0.8% | 0.708µM*
CCn1cc(C(=O)NCc2cccc(F)c2)c(=O)c2cc(F)c(N3CCN(C(=O)c4ccco4)CC3)cc21 | 15.8µM* | ? | -86.0* | ? | · | ?
N#CC1=C(SCC(N)=O)NC2=C(C(=O)c3ccccc32)C1c1ccc(Cl)cc1 (configuration not stated) | -15.0% | · | -60.4* | -29.5% | · | ?
COc1cccc(C(=O)NCCS(=O)(=O)NCc2ccco2)c1 | 7.7% | 2.8% | -68.1* | 12.7% | -19.9% | 19.4%[46.1 µM]
